Measurements reported in PubChem BioAssay (NCATS).
Results filed as inconclusive are left out. Calls of active or inactive are those of the source. The call rests on the fitted dose curve; in most records, active means well fitted curve in the direction sought with a large enough effect; inconclusive means small, poorly fitted or top-dose-only effect, or another doubt; inactive means no such curve, though single readings can be large; an effect the other way counts as inactive or inconclusive.

Assays:
[1] = MultiTox-Fluor Cytotoxicity Assay - LYMP1-003 - Live Cells (AID 962);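 further: cells exposed to compound for 16 hours at 37 °C; cytotoxic hits lower the live-cell protease signal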
Procedure, shortened: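 Human lymphoblastoid line LYMP1-003 in complete culture medium, treated 16 hr with titrated compounds. Viable cells quantified via cell-permeant GF-AFC substrate fluorescence; AC50 derived by Hill fitting.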

[2] = Cell Viability - LYMP2-003 (AID 965);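 further: cells exposed to compounds for 24 h before reading; nearly all actives have a fitted effect of over 50% in size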
Procedure, shortened: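 Human lymphoblastoid cells (2500/well) were pre-incubated 5 hr at 37 C, then exposed to compounds over a concentration range for 24 hr at 37 C. Intracellular ATP was read by CellTiter-Glo luminescence; AC50 came from Hill-equation fits.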

[3] = Cell Viability - LYMP2-004 (AID 966); further: nearly all actives have a fitted effect of over 65% in size
Procedure, shortened: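 Viable-cell number estimated from ATP luminescence (CellTiter-Glo) in 2500 human lymphoblastoid cells/well after 24 hr at 37 C with compound. AC50 fitted to the standard Hill equation.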

[4] = Cell Viability - LYMP2-009 (AID 968); further: series mostly up to about 92 µM; nearly all actives have a fitted effect of over 55% in size
[5] = Cell Viability - LYMP2-011 (AID 969); further: nearly all actives have a fitted effect of over 60% in size
Procedure, shortened: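 Cells seeded at 2500 per well rest 5 hr before compound addition, then incubate 24 hr at 37 C. CellTiter-Glo reagent is added for 30 min at room temperature before luminescence detection.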

[6] = Cell Viability - LYMP2-013 (AID 970); further: series mostly up to about 92 µM; nearly all actives have a fitted effect of over 55% in size
Procedure, shortened: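 In complete culture medium, human lymphoblastoid cells were dosed for 24 hr at 37 C, with tetraoctylammonium bromide (6.4pM to 92 uM) as positive control. Viability reflects luciferase-based ATP signal; AC50 derived from concentration-response curves.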

[7] = Cell Viability - LYMP2-017 (AID 972); further: series mostly up to about 92 µM; nearly all actives have a fitted effect of over 55% in size
Procedure, shortened: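 In this qHTS format, lymphoblastoid cells in complete medium receive test compound for a day at 37 C before ATP content is quantified by luciferase luminescence. Reported AC50 figures come from standard Hill-equation curve fitting.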

[8] = Cell Viability - LYMP2-021 (AID 974);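 further: compound exposure lasts 24 hours at 37 °C; nearly all actives have a fitted effect of over 55% in size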
Procedure, shortened: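 In qHTS format, compounds are tested against 2500 lymphoblastoid cells per well for 24 h; viable cell number is inferred from ATP-driven luciferase light, and Hill-equation fitting yields AC50 values.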

[9] = Cell Viability - LYMP2-006 (AID 978); further: series mostly up to about 92 µM; nearly all actives have a fitted effect of over 60% in size
Procedure, shortened: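 Human lymphoblastoid cells, 2500 per well, were preincubated 5 hr at 37 C, then exposed to compounds for 24 hr at 37 C in complete medium. Viability was read as intracellular ATP by CellTiter-Glo luminescence; AC50 from Hill-equation fits of qHTS concentration-response data.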

[10] = Cell Viability - LYMP2-007 (AID 979);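 further: cells exposed to compound for 24 h before reading; nearly all actives have a fitted effect of over 60% in size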
Procedure, shortened: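 Measured via luciferase-based ATP quantitation: lymphoblastoid cells, 24 hr compound exposure at 37 C, AC50 from Hill fits.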

[11] = Cell Viability - LYMP2-008 (AID 980); further: nearly all actives have a fitted effect of over 60% in size
Procedure, shortened: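 Measured: ATP-dependent luminescence, proportional to viable cell number, in human lymphoblastoid cells treated 24 hr with compound in complete culture medium. Values are AC50s from Hill-equation modelling of qHTS titrations.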

[12] = Cell Viability - LYMP2-010 (AID 981); further: nearly all actives have a fitted effect of over 55% in size
Procedure, shortened: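 This 24 hr viability screen uses LYMP2-010 lymphoblastoid cells, quantifies ATP via luciferase luminescence, and derives AC50 from Hill fits of qHTS concentration-response data.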

[13] = Cell Viability - LYMP2-012 (AID 982)
[14] = Cell Viability - LYMP2-016 (AID 984); further: nearly all actives have a fitted effect of over 55% in size
Procedure, shortened: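 Human lymphoblastoid cells (LYMP2-016), 2500/well in complete medium, preincubated 5 hr at 37 C, then compound-treated 24 hr at 37 C. Intracellular ATP read by CellTiter-Glo luminescence after 30 min at room temperature; AC50 from Hill-equation concentration-response fits.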

[15] = Cell Viability - LYMP2-018 (AID 985); further: nearly all actives have a fitted effect of over 50% in size
Procedure, shortened: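 In this qHTS viability assay, cells are treated for 24 hr and cellular ATP is quantified by luciferase-based luminescence, with tetraoctylammonium bromide as positive control.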

[16] = Cell Viability - LYMP2-020 (AID 986)
Procedure, shortened: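 Cells at 2500 per well receive a 24 hr compound exposure at 37 C. Viability is measured as ATP-dependent luciferase luminescence, with AC50 modeled from qHTS concentration-response curves.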

[17] = Cell Viability - LYMP2-022 (AID 987); further: nearly all actives have a fitted effect of over 55% in size
Procedure, shortened: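 In this qHTS cytotoxicity screen, compound titrations were incubated 24 hr at 37 C with human lymphoblastoid cells in complete medium. Luciferase-based ATP luminescence provided the viability signal.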

[18] = Cell Viability - LYMP2-026 (AID 989); further: nearly all actives have a fitted effect of over 50% in size
Procedure, shortened: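 Acute toxicity screen in complete culture medium, with 24 hr compound exposure at 37 C. Viability read as cellular ATP via luciferase reaction, with tetraoctylammonium bromide (6.4pM to 92 uM) as positive control.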

[19] = qHTS Assay for Identification of Small Molecule Antagonists for Thrombopoietin (TPO) Signaling Pathway (AID 918); settings: TPO-dependent cell signaling reporter, antagonist mode
Procedure, shortened: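 Antagonist mode at EC50 TPO (26 pM) in IL-3-free medium; murine Ba/F3 cells with human TPO receptor and GPIIb-promoter luciferase, 24 hrs at 37 C before luminescent detection.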

[20] = qHTS for differential inhibitors of proliferation of Plasmodium falciparum line 7G8 (AID 1815);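 further: potency means the concentration at half of the fitted maximal effect; parasite growth measured after three days of incubation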

Measured: Potency

Cc1ccccc1O
not listed: [19] | [20]
inactive: all other assays above

CC(C)COC(=O)OCN1C(=O)CN(CCN2CC(=O)N(COC(=O)OCC(C)C)C(=O)C2)CC1=O
active: [19] 0.251 µM

CC(=O)[C@H]1CC[C@H]2[C@@H]3CCC4=CC(=O)CC[C@]4(C)[C@H]3CC[C@]12C
active: [20] 8.91 µM
